TDP1 cell CPT: DT40-hTDP1 cell growth loss with CPT | Potency, µM (titrated, usually from 46.2 µM), inactives show at the highest dose activity change, negative = growth inhibition, actives largely listed as inhibitors | 420,000 compounds, 12% hits | chicken DT40 Tdp1-/-;hTDP1 cells + 20 nM CPT, ATP luminescence, 48 h; note: potency is the fitted concentration of half-maximal effect; % is set by controls: 0 for no effect and ±100 for the full control effect; nearly all actives have a fitted effect of over 55% in size
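Cell growth measured by CellTiter-Glo luminescence after a minimum 48 h, 37 C compound exposure with 20 nM CPT in Tdp1-knockout DT40 cells stably expressing hTDP1, seeded 400/well; qHTS titration format.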
DT40 TDP1 no CPT: qHTS for Inhibitors of human tyrosyl-DNA phosphodiesterase 1 (TDP1): qHTS in cells in absence of CPT | DT40 Tdp1-/- hTDP1 cells, no CPT, ATP luminescence, 48 h | Potency, µM (top dose mostly 46.2 µM), inactives show at the top dose activity change, negative = growth inhibition, usual class: inhibitors | 420,000 compounds, 15% hits | AID 686978, 2013; note: potency is the fitted concentration of half-maximal effect; % is set by controls: 0 for no effect and ±100 for the full control effect; nearly all actives have a fitted effect of over 55% in size
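DT40 Tdp1-/-;hTDP1 cells, no CPT (DMSO vehicle only), 400 cells/well; compounds pin-transferred; ≥48 hr, 37 °C; CellTiter-Glo 30 min RT dark, luminescence read.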
HepG2 tox: counter-screen for TGF-b inhibitors: cytotoxicity in HepG2 cells. HepG2 CAGA-GFP viability, ATP luminescence, 18 h. Potency, µM (doses to about 46.1 µM), for the others: at the top dose activity change, negative = cytotoxicity, most hits filed as cytotoxic. 410,000 compounds, 0.76% hits. AID 588856; note: potency is the fitted concentration of half-maximal effect
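HepG2 CAGA-GFP cells (1000/well, DMEM with 1% FBS) received compound, then TGF-beta at 500 pg/mL final, and were incubated 18 hours at 37 degrees C. Viability was read by CellTiter-Glo luminescence. Media-only wells were set as complete cell-killing and DMSO as no toxicity.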
IL1B secr inh: inflammasome signaling inhibition, IL-1 beta readout; 360,000 compounds, 4.7% hits; THP-1 LPS/ATP IL-1B secretion, AlphaLISA, 16 h; stronger effect = lower value; activity change, % at 57.5 µM; in the data active = activity change below about -50%; inconclusive = mostly about -30% to -49%; note: % is set by controls: 0 for no effect and ±100 for the full control effect
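THP-1 cells pretreated 1 hr with compounds (up to 57.5 uM final), then stimulated with LPS (250 ng/mL final) plus ATP (1.25 mM final); secreted IL-1B measured by AlphaLISA after 16 hr, decreased signal indicating inhibition.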
TGFb SMAD3 inh: blocks TGF-b signaling; HepG2 CAGA-GFP TGF-b/SMAD3 reporter, GFP fluorescence, 18 h; TGF-beta stimulated, 500 pg/mL final; Potency, µM (series often up to 46.1 µM), inactives show top-dose activity, negative = inhibition, most hits filed as inhibitors; 410,000 compounds, 1.2% hits; note: potency is the fitted concentration of half-maximal effect; % is set by controls: 0 for no effect and ±100 for the full control effect; nearly all actives have a fitted effect of over 65% in size
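Read-out: total well GFP (ex488/em500-530) summed from mean per-cell fluorescence. Cells: HEPG2 CAGA-GFP, 1% FBS DMEM, 18 h at 37 degrees C with 500 pg/mL final TGF-beta. Unstimulated wells served as the full-inhibition control; stimulated DMSO wells = 0%.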
TDP1 block: inhibitors of human tyrosyl-DNA phosphodiesterase TDP1 | recombinant TDP1, AlphaScreen DNA substrate cleavage | Potency, µM (titrated, usually from 130 µM), without a hit: at the highest dose activity change, negative = inhibition, usual class: inhibitors | 350,000 compounds, 0.28% hits | Q9NUW8 | AID 485290; note: potency is the fitted concentration of half-maximal effect; % is set by controls: 0 for no effect and ±100 for the full control effect; nearly all actives have a fitted effect of over 40% in size
Target sequence (Q9NUW8 whole entry, looked up): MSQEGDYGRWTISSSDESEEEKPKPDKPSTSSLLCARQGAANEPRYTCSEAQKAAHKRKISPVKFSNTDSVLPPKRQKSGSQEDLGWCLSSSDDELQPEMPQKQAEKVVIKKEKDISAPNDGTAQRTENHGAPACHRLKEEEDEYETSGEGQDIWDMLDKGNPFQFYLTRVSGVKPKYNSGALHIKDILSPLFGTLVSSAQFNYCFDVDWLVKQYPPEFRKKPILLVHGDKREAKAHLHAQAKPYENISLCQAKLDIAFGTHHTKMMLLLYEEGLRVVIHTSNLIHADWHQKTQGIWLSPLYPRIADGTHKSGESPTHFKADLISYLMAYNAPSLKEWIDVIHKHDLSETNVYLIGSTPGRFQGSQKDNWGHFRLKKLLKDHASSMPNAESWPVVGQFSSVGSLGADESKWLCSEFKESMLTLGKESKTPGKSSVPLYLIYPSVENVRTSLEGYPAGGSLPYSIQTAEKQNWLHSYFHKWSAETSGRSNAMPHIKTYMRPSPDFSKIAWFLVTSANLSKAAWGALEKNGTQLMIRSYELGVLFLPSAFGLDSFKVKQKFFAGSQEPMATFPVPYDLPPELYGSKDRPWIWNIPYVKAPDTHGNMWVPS
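Signal: AlphaScreen proximity between streptavidin donor and anti-FITC acceptor beads on intact substrate. Reaction: Tdp1 1 nM, substrate 15 nM final, 5 min RT after 15 min compound preincubation.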
Active calls of the source: *; ? = inconclusive; / = not tested or not shown; [ ] = remark or other dose. This is a sample that favours compounds with a hit; in the whole collection about 18% have one here. Unless noted, calls come from the whole dose curve; as a rule, active = well fitted curve in the direction sought with a large enough effect; inconclusive = small, poorly fitted or top-dose-only effect, or another doubt; inactive = no such curve, though single readings can be large; an effect the other way counts as inactive or inconclusive.

SMILES	TDP1 cell CPT	DT40 TDP1 no CPT	HepG2 tox	IL1B secr inh	TGFb SMAD3 inh	TDP1 block
COc1ccc(C2(CNC(=O)c3cc([N+](=O)[O-])cc([N+](=O)[O-])c3)CCCC2)cc1OC	20.6µM*	16.4µM*	-1.8%	23.1	-19.4%	7.7%
CC(C)C(N)c1csc(Nc2ccc(C(F)(F)F)cn2)n1 (stereo not drawn)	20.6µM*	?	-58.9%	0.0	?	/
O=C(Nc1ccc(N2CCN(C(=O)c3ccccc3)CC2)c(Cl)c1)c1ccco1	16.4µM*	13µM*	-20.8%	-79.5*	-12.4%	1.0%
COc1ccc(CC(=O)Nc2ccc3c(c2)C(=O)N(CCC(=O)O)C3=O)cc1	13.9%	1.7%	-4.9%	3.8	-0.2%	/
COc1ccccc1CCn1c(N)cc(=O)[nH]c1=O	-8.9%	4.5%	-9.8%	0.0	-7.5%	/
O=C(CSc1nnc(Cc2csc(Nc3cccc(Cl)c3)n2)o1)N1CCc2ccccc21	18.4µM*	20.6µM*	-0.1%	?	?	-4.2%
CCOC(=O)Cn1nnc(-c2ccc(SC)cc2)n1	7.1%	-1.5%	-0.3%	17.2	-13.1%	3.1%
COc1ccc(CCC(C)N2CCC(CO)(Cc3ccccc3)CC2)cc1 (stereo not drawn)	?	?	-27.2%	-56.5*	-7.6%	5.3%
CCOc1ccc(CCNC(=O)CCNC(=O)c2ccco2)cc1OCC	-23.7%	19.6%	-0.7%	-7.1	-6.8%	6.1%
Cc1ccc2[nH]c(=O)c(CN(Cc3ccccc3)C(=S)NCCCN(C)C)cc2c1	?	?	2.9%	-87.4*	-6.5%	0.0%
CCOC(=O)N1CCC(NC(=O)c2ccc3c(c2)sc2nc(-c4cccc(OC)c4)cn23)CC1	/	/	/	/	/	4.2%
CSc1ccc(S(=O)(=O)NCC(=O)OCC(=O)N(C)Cc2ccccc2)cc1[N+](=O)[O-]	-10.5%	4.8%	0.0%	19.0	19.6%	/
CC(C)Cn1cc(NC(=O)N2CCN(c3ccccc3F)CC2)c2ccccc2c1=O	?	?	-20.9%	/	-0.4%	-3.2%
Cc1cccc(Oc2sc(C(=O)c3ccccc3)c(N)c2C#N)c1	?	?	9.9%	-85.9*	?	6.4%
CSc1ccc(CCNC(=O)CCc2nnc3ccc(N4CCCCC4)nn23)cc1	?	?	2.82µM*	1.8	?	/
CCCCNC(=S)N1CCn2cccc2C1c1ccc(F)cc1 (stereo not drawn)	16.4µM*	?	-36.1%	-86.1*	?	6.3%
Clc1ccc(/C=N/Nc2nc(Cl)nc3ccccc23)cc1	?	?	0.8%	15.2	-18.0%	7.4%
CCN(CC)C(=O)CSc1nc2c(c(=O)n(C)c(=O)n2C)n1Cc1ccccc1	-12.6%	-22.9%	0.7%	/	-11.4%	0.6%
CCOC(=O)C1=C(COC(=O)/C=C/c2ccc(SC)cc2)NC(=O)NC1C (stereo not drawn)	-25.3%	?	-14.9%	-21.6	-3.8%	/
COc1ccc(CC(=O)N(C)Cc2cccc(OC)c2OC)cc1S(=O)(=O)N1CCOCC1	?	?	-24.7%	11.9	-7.0%	-2.9%
CCc1nc2c(OCCOc3ccc(F)cc3)cccn2c1N(C=O)Cc1ccc(OC)cc1	?	?	-9.0%	-21.2	?	/
Cc1ccc(/C=C2/NC(=O)N(Cc3ccccc3)C2=O)s1	?	-18.6%	-20.2%	-13.8	25.4%	-2.5%
COC(=O)c1c(NC(=O)C2COc3ccccc3O2)sc2c1CCN(C(=O)OC)C2 (stereo not drawn)	16.4µM*	20.6µM*	-2.1%	?	2.7%	/
CCCCNc1c(-c2ccc(SC(C)CC)cc2)nc2ccc(Cl)cn12 (stereo not drawn)	?	29.1µM*	/	0.0	/	/
O=C(NCC1(c2ccccc2)CCCC1)c1cccc(Br)c1	14.6µM*	13µM*	-5.0%	-2.5	1.1%	-7.8%
SMILES	TDP1 cell CPT	DT40 TDP1 no CPT	HepG2 tox	IL1B secr inh	TGFb SMAD3 inh	TDP1 block
O=C(CSc1nnc(C2CC2)n1C1CC1)N1CCN(c2ccc(O)cc2)CC1	1.0%	-5.7%	0.9%	-3.2	2.8%	/
CCOC(=O)c1sc(NC(=O)Nc2cccc(Cl)c2)cc1C	10.3µM*	9.2µM*	-28.0%	-76.0*	?	-4.2%
Cc1cc(N2CCCCC2)nc2ccc(NC(=O)/C=C/c3ccc(OCCC(C)C)cc3)cc12	-109.9%	18.4µM*	3.7%	/	56.9%	5.9%
O=C(O)c1cc([N+](=O)[O-])cc2c1nnn2O	?	-28.0%	-10.4%	-10.0	-9.2%	0.0%
COc1ccc(NC(=O)CSc2ccccc2)c([N+](=O)[O-])c1	-1.4%	29.1µM*	-7.8%	-10.4	-11.8%	-1.2%
S=C(N/N=C/c1ccc(Cl)cc1)N1CCOCC1	0.0092µM*	0.0184µM*	12.1%	26.8	1.7%	7.9%
CC(C(=O)N1CCN(Cc2ccc3c(c2)OCO3)CC1)n1cc([N+](=O)[O-])cn1 (stereo not drawn)	7.9%	-8.8%	6.9%	28.9	?	10.5%
COc1ccc(Cc2c(C3CCCCC3)nc3c4ccccc4ccn23)c(C)c1	?	?	-1.1%	12.4	-19.5%	/
O=C(Nc1cccc2ccccc12)c1ccc([N+](=O)[O-])cc1	-6.6%	?	-14.7%	-15.2	14.5%	1.3%
COc1ccc(N(C)S(=O)(=O)c2cccc(C(=O)OCC(=O)N(C)c3ccccc3)c2)cc1	?	20.6µM*	-27.4%	-8.1	-1.2%	-2.1%
Cc1cccc(Cn2c(SCc3ccc(C(=O)NCc4cccs4)cc3)nc3ccncc32)c1	?	23.1µM*	-26.9%	/	?	7.6%
CCCCN(C)CCNC(=O)CN1C(=O)CSc2ccc(S(=O)(=O)N3CCOCC3)cc21	11.9%	7.3%	-1.1%	6.7	?	0.8%
O=C1CC(c2ccccc2)CC(O)=C1C=NCCN1CCN(Cc2ccccc2)CC1 (stereo not drawn)	?	-12.6%	-33.4%	10.4	5.8%	5.7%
COc1cccc(-c2cn3c(n2)sc2cc(C(=O)NCc4cccs4)ccc23)c1	13µM*	6.51µM*	-13.4%	/	-12.7%	-2.6%
O=C(NCc1cccs1)c1ccc2c(c1)sc1nc(-c3ccccc3)cn12	18.4µM*	23.1µM*	-30.0%	/	?	2.6%
Cn1ccsc1=NC(=O)c1cccc(OC(F)F)c1	0.4%	?	10.0%	30.8	8.1%	/
Cc1cccc(-n2ncc3c(N4CCCCCC4)ncnc32)c1	?	20.6µM*	-25.3%	/	-4.2%	10.4%
Fc1ccc(Sc2nc(-c3ccccc3)nnc2C(F)(F)F)cc1	5.8µM*	13µM*	-91.2%	-120.0*	?	2.8%

Bioassay records: PubChem BioAssay, National Center for Advancing Translational Sciences (NCATS)
